Where “and” joins values, the source holds several entries; their conditions need not be identical. Equal entries are not always repeated. Inconclusive results are not listed. Calls of active or inactive are those of the source.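 The calls were made as follows, unless noted: active = GFP signal, as percent of the solvent control, above the screen mean plus 3 SD, about 149; inconclusive = no reading because the compound's own fluorescence upset strain identification; inactive = the rest.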
Legend:
[1] = yeast TOR pathway RPL19A-GFP modulators, primary screen, cell-based, S. cerevisiae, multiplex flow cytometry (AID 1862; in the data active = percent of DMSO control GFP below about 86%;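 also: lower values mimic rapamycin by blocking the RPL19A rise seen in DMSO cells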); conditions: S. cerevisiae RPL19A-GFP strain, flow cytometry fluorescence, 3 h; at 10 µM; stronger effect = lower value
[2] = modulators of MEP2-GFP levels in yeast, primary screen, S. cerevisiae, multiplex flow cytometry (AID 1867;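 active = GFP response, as percent of the DMSO control, above the screen-wide mean plus 3 SD, about 139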;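 also: median GFP channel fluorescence of barcode-gated MEP2-GFP cells measured by flow cytometry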); conditions: S. cerevisiae MEP2-GFP strain, 3 h, at 10 µM, stronger effect = higher value, 100% means same as DMSO wells
[3] = modulators of CIT2-GFP expression in yeast, primary screen, S. cerevisiae, GFP fusion, multiplex flow cytometry (AID 1870;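 active = percent response above a set limit, the screen-wide mean plus 3 SD, cut at about 130% in these data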;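 also: barcoded CIT2-GFP strain pooled with four other GFP strains with rapamycin as positive control; median GFP fluorescence per well over plate mean of DMSO wells so 100% = DMSO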); conditions: 3 h, at 10 µM, stronger effect = higher value
[4] = modulators of LAP4-GFP expression in yeast, primary screen, S. cerevisiae, multiplex flow cytometry (AID 1873); conditions: 3 h, at 10 µM, stronger effect = higher value
[5] = modulators of AGP1-GFP expression in yeast TOR pathway, primary screen, cell-based, multiplex flow cytometry, S. cerevisiae (AID 1887;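 active = GFP signal above the screen-wide mean plus 3 SD, that is over about 124.5% of the solvent control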;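 also: AGP1-GFP fusion strain of S. cerevisiae within a five-strain barcoded multiplex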); conditions: 3 h, at 10 µM, stronger effect = higher value
[6] = inhibitors of CD8+ T cell-vesicle binding, pilot screen, LFA-1/ICAM-1 modulator project, MLPCN validation set, flow cytometry (AID 2523;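 active = response below a set limit, under 55% cells CD8-positive and vesicle-bound, and CD8 cells' 90th-percentile brightness under 279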;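 as to vesicle binding response: mean PE anti-B7-1 fluorescence of CD8+ cells relative to row control; 100% = QL9-loaded vesicles with DMSO vehicle in the same plate row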); conditions: 2C mouse CD8+ T cells, at 7 µM, stronger effect = lower value; double positive events: measured here: CD8+/vesicle+ event percentage
[7] = biological target: Integrin beta-1 (Homo sapiens) + Integrin alpha-4 (Homo sapiens) (UniProt P13612+P05556); experiment: inhibition of HUTS-21 binding to VLA-4, pilot screen, VLA-4 allosteric modulator project, U937 cells, HUTS-21 mAb, flow cytometry, validation set (AID 2674;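 active = inhibition above 50%, about 3 SD of the validation set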;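 also: antibody binding induced by the VLA-4 ligand LDV present at three times its Kd; 0% = LDV ligand with antibody and no compound and 100% = antibody without LDV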); conditions: HUTS-21 LIBS mAb binding, at 6.7 µM, stronger effect = higher value, binding induced by LDV ligand
[8] = superoxide lowering in aged yeast cells, pilot screen, validation compound set (AID 2706;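 active = superoxide response below 65% of plate, a cut near 3 SD across the whole screen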;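 also: yeast exposed to compound for one week at 30 degrees C before staining; 100% = mean of all compound wells on the same plate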); conditions: S. cerevisiae aging, superoxide DHE fluorescence; at 10 µM; stronger effect = lower value
[9] = biological target: Beta-adrenergic receptor kinase 1 (Homo sapiens) (UniProt P25098); experiment: GRK2 binders displacing RNA aptamer, biochemical, validation, human GRK2, bead flow cytometry (AID 488806;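 active = aptamer binding inhibition above 30%, about 3 SD of noise from non-fluorescent compounds; inactive = inhibition at or below 30%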); conditions: bead-bound GRK2, FAM-aptamer displacement, at 10 µM, stronger effect = higher value
[10] = biological target: Beta-2 adrenergic receptor (Homo sapiens) (UniProt P07550); experiment: beta2AR agonists driving receptor internalization, pilot screen, cell-based, FAP fluorogen, flow cytometry, validation set (AID 504459;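 active = percent response above 42, roughly 3 SD of non-fluorescent test compounds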;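 also: agonist-driven loss of surface beta2AR via internalization measured by FAP dye flow cytometry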); conditions: Am2.2-beta2AR cells, FAP surface receptor flow cytometry; at 10 µM; stronger effect = higher value
[11] = biological target: AP-2 complex subunit beta (Homo sapiens) (UniProt P63010); experiment: inhibitors of arrestin peptide binding to AP2, pilot screen, biochemical, validation set, GST-AP2 beads, flow cytometry (AID 504541;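 active = inhibition above 54%, about 3 SD of non-fluorescent compounds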;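 also: AP2 carries R879A mutation and is captured from E. coli lysate; bead-bound FITC arrestin peptide fluorescence measuring arrestin peptide binding to AP2; 0% = DMSO wells and 100% = excess unlabeled arrestin peptide control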); conditions: FITC arrestin peptide, at 10 µM, stronger effect = higher value, AP2 beta2 appendage fragment, R879A mutant
[12] = yeast V-ATPase proton transport modulators, S. cerevisiae, pHLuorin, HTS validation (AID 504600; in the data active = response above about 15%;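 also: plate controls were DMSO for no effect and reference compound for full effect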); conditions: S. cerevisiae pHLuorin cytosolic pH, at 10 µM, stronger effect = higher value
[13] = tested on: anti-desmoglein-3 scFv antibody binding to human DSG3; experiment: inhibitors of anti-DSG3 scFv binding to DSG3, pilot screen, biochemical, validation compound set, bead-based, flow cytometry (AID 588368;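 active = binding below the plate cutoff, the plate median minus 3 SD, with a reading above zero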;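 also: signal is the median channel fluorescence of bead-bound GFP antibody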); conditions: Protein G beads, DSG3-Fc, scFv-GFP binding, at 10 µM, stronger effect = lower value
[14] = biological target: ATP-binding cassette sub-family B member 6 (Homo sapiens) (UniProt Q9NP58); experiment: ABCB6 transporter inhibitors, pilot screen, K562-ABCB6 cells, flow cytometry, validation set (AID 588550;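 active = inhibition above the screen-wide mean plus 3 SD, about 51%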;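 also: 0% = DMSO wells and 100% = benzethonium chloride 70 µM positive control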); conditions: K562-ABCB6 porphyrin accumulation, 1 h, at 10 µM, stronger effect = higher value
[15] = promoters of myeloid differentiation in arrested cells, primary screen, cell-based, GFP/MAC1 double positive, flow cytometry, validation set (AID 588685;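 active = differentiation response of at least 50%, scaled between solvent and reference control, from cells with both markers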;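 also: compound exposure lasts four days before antibody staining and flow analysis; 0% = DMSO wells and 100% = 5 µM fulvestrant positive control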); conditions: ER-HoxA9 marrow cells, stronger effect = higher value, normalized: vehicle 0, fulvestrant 100
[16] = inhibitors of fungal efflux pumps CDR1, CDR2, MDR1, pilot screen, validation compound set, multiplex, phenotypic (AID 588506;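 active = efflux inhibition above 0.42, the validation set average plus 4 SD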;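 also: Nile Red retained in cells so higher fluorescence means more efflux inhibition; 0 = negative control wells and 1 = enniatin B 25 µM full block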); conditions: S. cerevisiae pump-expressing triplex, Nile Red efflux flow cytometry; at 10 µM; stronger effect = higher value; the pumps come from Candida albicans

Chain of Integrin beta-1 (Homo sapiens) + Integrin alpha-4 (Homo sapiens) (P05556 whole entry, looked up): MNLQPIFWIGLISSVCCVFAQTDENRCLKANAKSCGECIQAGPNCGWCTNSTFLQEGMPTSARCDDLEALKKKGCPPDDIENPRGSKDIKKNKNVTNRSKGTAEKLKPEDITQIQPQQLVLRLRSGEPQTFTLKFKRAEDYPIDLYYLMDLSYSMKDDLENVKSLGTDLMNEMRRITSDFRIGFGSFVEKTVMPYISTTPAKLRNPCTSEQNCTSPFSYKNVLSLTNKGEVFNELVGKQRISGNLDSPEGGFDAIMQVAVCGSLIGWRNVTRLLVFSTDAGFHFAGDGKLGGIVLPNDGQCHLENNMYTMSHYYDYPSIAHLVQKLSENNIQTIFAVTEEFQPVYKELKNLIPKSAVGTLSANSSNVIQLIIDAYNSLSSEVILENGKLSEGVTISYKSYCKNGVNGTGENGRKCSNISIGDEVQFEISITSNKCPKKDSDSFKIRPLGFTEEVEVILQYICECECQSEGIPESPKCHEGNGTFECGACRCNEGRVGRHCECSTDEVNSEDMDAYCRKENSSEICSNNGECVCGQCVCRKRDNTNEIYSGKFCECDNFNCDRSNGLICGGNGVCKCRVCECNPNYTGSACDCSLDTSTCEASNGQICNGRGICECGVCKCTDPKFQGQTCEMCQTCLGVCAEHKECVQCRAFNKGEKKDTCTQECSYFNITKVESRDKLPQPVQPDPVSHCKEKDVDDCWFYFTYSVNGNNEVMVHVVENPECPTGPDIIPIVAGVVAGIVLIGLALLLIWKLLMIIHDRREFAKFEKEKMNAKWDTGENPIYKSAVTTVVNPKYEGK
Chain of Integrin beta-1 (Homo sapiens) + Integrin alpha-4 (Homo sapiens) (P13612 whole entry, looked up): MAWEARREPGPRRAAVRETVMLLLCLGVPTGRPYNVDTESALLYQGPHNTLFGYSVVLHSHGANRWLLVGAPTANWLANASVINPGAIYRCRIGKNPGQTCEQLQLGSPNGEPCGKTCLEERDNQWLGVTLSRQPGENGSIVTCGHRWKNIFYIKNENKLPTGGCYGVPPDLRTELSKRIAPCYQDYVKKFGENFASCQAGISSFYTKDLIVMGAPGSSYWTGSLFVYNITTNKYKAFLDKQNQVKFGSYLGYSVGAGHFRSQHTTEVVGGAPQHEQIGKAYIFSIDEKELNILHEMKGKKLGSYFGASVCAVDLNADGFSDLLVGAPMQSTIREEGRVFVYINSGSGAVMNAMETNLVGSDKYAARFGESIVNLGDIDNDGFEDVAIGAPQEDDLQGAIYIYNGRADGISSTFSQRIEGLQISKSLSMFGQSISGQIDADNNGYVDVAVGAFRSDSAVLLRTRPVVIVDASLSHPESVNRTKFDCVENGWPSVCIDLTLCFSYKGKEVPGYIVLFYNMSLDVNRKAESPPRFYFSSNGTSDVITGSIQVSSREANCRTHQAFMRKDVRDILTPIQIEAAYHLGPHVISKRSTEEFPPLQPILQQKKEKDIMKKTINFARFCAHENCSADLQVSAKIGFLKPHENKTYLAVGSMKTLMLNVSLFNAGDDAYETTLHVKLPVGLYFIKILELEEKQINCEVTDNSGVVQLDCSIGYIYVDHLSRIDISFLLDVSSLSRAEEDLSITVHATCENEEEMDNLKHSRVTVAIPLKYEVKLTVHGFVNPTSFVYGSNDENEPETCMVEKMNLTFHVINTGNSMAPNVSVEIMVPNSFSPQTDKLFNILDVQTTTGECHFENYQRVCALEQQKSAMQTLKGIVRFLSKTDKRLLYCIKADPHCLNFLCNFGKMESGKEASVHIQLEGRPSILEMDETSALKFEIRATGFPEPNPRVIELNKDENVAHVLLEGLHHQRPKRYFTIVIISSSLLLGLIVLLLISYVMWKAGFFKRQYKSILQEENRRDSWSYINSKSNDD
Chain of Beta-2 adrenergic receptor (Homo sapiens) (P07550 whole entry, looked up): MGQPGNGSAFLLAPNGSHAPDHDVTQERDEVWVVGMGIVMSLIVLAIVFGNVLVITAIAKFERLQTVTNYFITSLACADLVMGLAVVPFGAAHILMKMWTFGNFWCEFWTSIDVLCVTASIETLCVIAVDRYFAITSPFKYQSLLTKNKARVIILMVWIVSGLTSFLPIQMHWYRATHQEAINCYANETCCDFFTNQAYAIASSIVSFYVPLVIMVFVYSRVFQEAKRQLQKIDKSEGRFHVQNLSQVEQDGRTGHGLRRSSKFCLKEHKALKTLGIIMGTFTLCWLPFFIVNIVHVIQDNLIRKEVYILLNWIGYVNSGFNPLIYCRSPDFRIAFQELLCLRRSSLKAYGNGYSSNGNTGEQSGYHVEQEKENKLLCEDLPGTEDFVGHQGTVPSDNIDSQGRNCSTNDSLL
Chain of ATP-binding cassette sub-family B member 6 (Homo sapiens) (Q9NP58 whole entry, looked up): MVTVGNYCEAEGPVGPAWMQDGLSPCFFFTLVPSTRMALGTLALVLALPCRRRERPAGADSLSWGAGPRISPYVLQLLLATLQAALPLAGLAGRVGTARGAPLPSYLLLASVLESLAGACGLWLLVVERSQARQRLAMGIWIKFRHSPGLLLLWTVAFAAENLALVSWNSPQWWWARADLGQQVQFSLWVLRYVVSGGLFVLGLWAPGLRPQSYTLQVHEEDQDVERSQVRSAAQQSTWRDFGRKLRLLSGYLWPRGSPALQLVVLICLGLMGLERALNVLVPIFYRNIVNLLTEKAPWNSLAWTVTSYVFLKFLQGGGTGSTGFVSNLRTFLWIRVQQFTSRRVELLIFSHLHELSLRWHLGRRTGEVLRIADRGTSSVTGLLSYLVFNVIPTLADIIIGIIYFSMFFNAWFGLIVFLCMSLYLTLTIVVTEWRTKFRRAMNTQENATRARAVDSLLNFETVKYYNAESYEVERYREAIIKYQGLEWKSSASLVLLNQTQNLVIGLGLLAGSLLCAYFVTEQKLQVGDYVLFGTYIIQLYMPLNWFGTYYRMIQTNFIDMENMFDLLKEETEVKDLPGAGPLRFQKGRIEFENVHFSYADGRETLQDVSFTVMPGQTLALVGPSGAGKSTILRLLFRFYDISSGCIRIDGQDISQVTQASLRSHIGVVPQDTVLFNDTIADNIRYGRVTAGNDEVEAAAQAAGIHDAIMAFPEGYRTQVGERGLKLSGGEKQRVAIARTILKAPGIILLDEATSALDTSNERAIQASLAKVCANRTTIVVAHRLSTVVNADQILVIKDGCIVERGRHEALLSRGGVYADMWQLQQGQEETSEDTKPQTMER
Chain of Beta-adrenergic receptor kinase 1 (Homo sapiens) (P25098 whole entry, looked up): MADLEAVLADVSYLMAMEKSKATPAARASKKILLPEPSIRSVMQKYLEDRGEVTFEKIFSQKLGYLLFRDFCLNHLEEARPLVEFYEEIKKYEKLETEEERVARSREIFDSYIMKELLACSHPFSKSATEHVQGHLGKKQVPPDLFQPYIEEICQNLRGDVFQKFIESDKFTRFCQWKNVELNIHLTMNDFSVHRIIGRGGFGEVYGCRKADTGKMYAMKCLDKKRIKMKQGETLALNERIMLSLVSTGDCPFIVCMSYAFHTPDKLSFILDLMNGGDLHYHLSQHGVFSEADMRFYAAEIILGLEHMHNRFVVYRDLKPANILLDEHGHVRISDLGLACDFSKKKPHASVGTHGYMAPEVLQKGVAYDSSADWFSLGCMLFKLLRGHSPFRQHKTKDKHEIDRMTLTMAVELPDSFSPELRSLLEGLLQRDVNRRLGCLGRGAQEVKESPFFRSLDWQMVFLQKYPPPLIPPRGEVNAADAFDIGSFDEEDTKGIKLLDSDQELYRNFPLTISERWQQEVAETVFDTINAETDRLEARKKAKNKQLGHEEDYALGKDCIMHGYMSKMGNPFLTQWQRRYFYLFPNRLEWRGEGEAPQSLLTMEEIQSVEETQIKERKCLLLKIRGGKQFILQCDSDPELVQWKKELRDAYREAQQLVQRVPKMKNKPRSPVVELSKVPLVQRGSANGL
Chain of AP-2 complex subunit beta (Homo sapiens) (P63010 whole entry, looked up, the tested form may be a part, one chain of several): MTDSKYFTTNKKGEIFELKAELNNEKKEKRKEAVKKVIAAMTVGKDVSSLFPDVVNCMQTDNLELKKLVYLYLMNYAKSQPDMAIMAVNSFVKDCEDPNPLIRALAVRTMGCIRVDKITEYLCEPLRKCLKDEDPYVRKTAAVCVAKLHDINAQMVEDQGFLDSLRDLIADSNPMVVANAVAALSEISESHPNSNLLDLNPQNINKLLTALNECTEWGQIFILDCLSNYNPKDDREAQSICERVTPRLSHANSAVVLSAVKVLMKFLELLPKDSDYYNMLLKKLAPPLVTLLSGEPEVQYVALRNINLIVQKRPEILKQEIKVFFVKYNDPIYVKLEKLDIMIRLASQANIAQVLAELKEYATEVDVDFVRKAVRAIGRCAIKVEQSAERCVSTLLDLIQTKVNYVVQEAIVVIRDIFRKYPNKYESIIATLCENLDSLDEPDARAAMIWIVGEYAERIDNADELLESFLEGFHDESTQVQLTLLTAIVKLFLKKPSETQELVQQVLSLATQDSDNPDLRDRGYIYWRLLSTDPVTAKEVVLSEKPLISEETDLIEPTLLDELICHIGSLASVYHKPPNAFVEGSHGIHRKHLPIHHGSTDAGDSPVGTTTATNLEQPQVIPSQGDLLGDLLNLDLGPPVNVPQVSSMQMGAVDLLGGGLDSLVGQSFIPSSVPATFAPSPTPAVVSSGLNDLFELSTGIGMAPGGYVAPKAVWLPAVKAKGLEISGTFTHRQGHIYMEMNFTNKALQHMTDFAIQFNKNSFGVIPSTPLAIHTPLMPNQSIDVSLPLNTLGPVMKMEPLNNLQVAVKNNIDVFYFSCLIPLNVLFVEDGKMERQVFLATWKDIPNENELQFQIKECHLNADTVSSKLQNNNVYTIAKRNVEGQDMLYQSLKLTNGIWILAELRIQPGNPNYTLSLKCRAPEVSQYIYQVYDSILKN

Compound | percent of DMSO control GFP [1] | GFP response vs DMSO [2] | percent response of DMSO control [3] | GFP response vs DMSO [4] | GFP response, % of DMSO [5] | double positive events [6] | vesicle binding response [6] | inhibition [7] | superoxide response (% of plate) [8] | aptamer binding inhibition [9] | response [10] | inhibition [11] | response [12] | binding (% of control) [13] | inhibition [14] | differentiation response [15] | efflux inhibition (fraction of control) [16]
CC1(C)S[C@@H]2[C@H](NC(=O)[C@H](N)c3ccccc3)C(=O)N2[C@H]1C(=O)O | 94.2% (inactive) and 101% (inactive) | 112% (inactive) and 102% (inactive) | 110% (inactive) and 102% (inactive) | 73.2% (inactive) and 108% (inactive) | 93.1% (inactive) and 112% (inactive) | 68.4% and 59.6% | 234% (inactive) and 191% (inactive) | 6.46% (inactive) and 15.1% (inactive) | 95.9% (inactive) and 95% (inactive) | 4% (inactive) and 7% (inactive) | -4.57% (inactive) and -17.9% (inactive) | 0.2% (inactive) and -9.24% (inactive) | 4.43% (inactive) and -37.5% (inactive) | 108% (inactive) and 102% (inactive) | 4% (inactive) and 0% (inactive) | -1.64% (inactive) and -7.94% (inactive) | –
COc1ccc(C(=O)O)cc1F | 104% (inactive) | 107% (inactive) | 107% (inactive) | 94.8% (inactive) | 103% (inactive) | 65.5% | 151% (inactive) | -1.09% (inactive) | 105% (inactive) | 3% (inactive) | 3.73% (inactive) | 15.5% (inactive) | -13.5% (inactive) | 102% (inactive) | -3% (inactive) | -8.96% (inactive) | -0.09 (inactive)
CC(C)c1cc(=O)oc2c3c4c(cc12)CCCN4CCC3 | 104% (inactive) | 99.6% (inactive) | 99.6% (inactive) | 78.6% (inactive) | 90.6% (inactive) | 59.3% | 145% (inactive) | – | 97.7% (inactive) | 9% (inactive) | 46% (active) | -43.1% (inactive) | 21.6% (active) | 98.7% (inactive) | 2% (inactive) | -21.6% (inactive) | 0.3 (inactive)
O=C(CN1C(=O)/C(=C/c2cccc(Br)c2)SC1=S)Nc1cccnc1 | 101% (inactive) | 105% (inactive) | 101% (inactive) | 109% (inactive) | 109% (inactive) | 58.9% | 59.7% (inactive) | -19.9% (inactive) | 102% (inactive) | 0% (inactive) | -8.62% (inactive) | -4.86% (inactive) | 4.59% (inactive) | 99% (inactive) | -10% (inactive) | 2.74% (inactive) | -0.41 (inactive)
COc1ccc2c(c1OC)C(C1c3c(cc4c(c3OC)OCO4)CCN1C)OC2=O (configuration not stated) | 107% (inactive) | 93% (inactive) | 121% (inactive) | 88.7% (inactive) | 111% (inactive) | 60.6% | 54.2% (inactive) | -23.3% (inactive) | 95.3% (inactive) | 1% (inactive) | -7.53% (inactive) | -1.99% (inactive) | 2.98% (inactive) | 98.9% (inactive) | 6% (inactive) | -2.69% (inactive) | 0.02 (inactive)
CC(=O)Oc1ccc2c(=O)c(Oc3ccccc3[N+](=O)[O-])coc2c1 | 99.8% (inactive) | 131% (inactive) | 111% (inactive) | 78.7% (inactive) | 95.6% (inactive) | 60.6% | 188% (inactive) | -0.33% (inactive) | 121% (inactive) | 3% (inactive) | -4.04% (inactive) | -1.47% (inactive) | 0.8% (inactive) | 101% (inactive) | -4% (inactive) | 0% (inactive) | -0.06 (inactive)
O=C1c2cccc3cccc(c23)C(=O)N1c1ccccn1 | 107% (inactive) | 101% (inactive) | 109% (inactive) | 97.3% (inactive) | 107% (inactive) | 58.2% | 79.7% (inactive) | 9.92% (inactive) | 107% (inactive) | 4% (inactive) | -9.79% (inactive) | 1.31% (inactive) | 3% (inactive) | 95.3% (inactive) | -11% (inactive) | -1.71% (inactive) | -0.07 (inactive)
